Results published in PubChem BioAssay.
Values joined by “and” are separate entries in the source; they are usually repeats but may differ in a detail not shown here. Equal entries are not always repeated. Active and inactive are the calls of the source.

How the values were obtained:
[1] = system: Plasmodium falciparum Sir2 (PF13_0152, Sir2A); assay: pfSir2 binders on small-molecule microarrays, primary screen, biochemical, small-molecule microarray, 635 nm fluorescence (AID 1098); conditions: small-molecule microarray binding, fluorescence 635 nm; higher = more signal;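 note: score merges spot fluorescence intensity with its signal-to-noise ratio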
[2] = small-molecule microarray binders of probe aDKK1, primary screen, biochemical, biotinylated probe, 635/667 nm fluorescence (AID 1099); conditions: higher = more signal;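 note: score merges 667nm spot fluorescence with signal to noise across triplicate slides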
[3] = small-molecule microarray binders of probe aCHRDL2, primary screen, biochemical, biotinylated probe, 635/667 nm fluorescence (AID 1100); conditions: higher = more signal
[4] = splicing luciferase reporter signal modulators, primary screen, spliceosome inhibition project, cell-based, HEK293, splice +/- reporter (AID 1101); conditions: luminescence, 24 h, higher = more signal, called active from +8 up or from −8 down;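 note: HEK293 cells carrying a splicing-competent luciferase reporter gene; test concentration not given here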
[5] = target: Fibroblast growth factor 10 (Homo sapiens) (UniProt O15520); assay: FGF10 binders on small-molecule microarrays, primary screen, biochemical, small-molecule microarray, 635 nm fluorescence (AID 1102); conditions: FGF10 binding, fluorescence 635 nm, higher = more signal
[6] = system: glycogen synthase kinase-3 (GSK3A per assay name; protocol says GSK3B); assay: GSK3 binders on small-molecule microarrays, primary screen, biochemical, small-molecule microarray, 635 nm fluorescence, GSK3A (AID 1103); conditions: small-molecule microarray binding, fluorescence 635 nm; higher = more signal; note: the record names both GSK3A and GSK3B
[7] = target: Epidermal growth factor receptor (Homo sapiens) (UniProt P00533); assay: EGFR binders on small-molecule microarrays, primary screen, biochemical, small-molecule microarray, 635 nm fluorescence (AID 1104); conditions: EGFR binding, higher = more signal;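 note: score merges 667 nm emission intensity with spot signal to noise over triplicate slides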
[8] = target: Follistatin-related protein 3 (Homo sapiens) (UniProt O95633); assay: FSTL3 binders on small-molecule microarrays, primary screen, biochemical, small-molecule microarray, 635 nm fluorescence (AID 1105); conditions: FSTL3 binding, higher = more signal;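 note: score merges emission near 667 nm and signal to noise per printed spot across three slides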
[9] = target: Dickkopf-related protein 1 (Homo sapiens) (UniProt O94907); assay: DKK1 binders on small-molecule microarrays, primary screen, biochemical, small-molecule microarray, 635 nm fluorescence scan (AID 1106); conditions: DKK1 binding, higher = more signal;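 note: score merges emission near 667 nm with signal to noise over three replicate slides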
[10] = system: Inhibin beta A chain (activin A); assay: INHBA (activin A) binders on microarrays, primary screen, biochemical, small-molecule microarray, 635 nm fluorescence scan (AID 1107); conditions: small-molecule microarray binding, higher = more signal;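 note: mouse activin A protein probed at 4.33 µg/mL on printed slides; score merges bound-protein fluorescence near 667 nm with spot signal-to-noise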
[11] = system: Human papillomavirus type 1a protein E7 (residues 44-93); assay: HPV1a E7 fragment binders on microarrays, primary screen, biochemical, small-molecule microarray, residues 44-93, 635 nm fluorescence (AID 1108); conditions: small-molecule microarray binding, fluorescence 635 nm; higher = more signal;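 note: E7 fragment applied at 1 µg/mL in TBST for 1 h at 4 C; score combines spot fluorescence with its signal to noise ratio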
[12] = modulators of HCV replicon luciferase signal, primary screen, HCV replication inhibitor project, Huh7 cells, luciferase reporter (AID 1109); conditions: 48 h, higher = more signal;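 note: huh7 hepatoma cells harbouring a luciferase neomycin HCV replicon reporter; luciferase luminescence as measure of HCV replicon replication; test concentration not given here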
[13] = target: Left-right determination factor 2 (Homo sapiens) (UniProt O00292); assay: LEFTY2 binders on small-molecule microarrays, primary screen, biochemical, small-molecule microarray, 635 nm fluorescence scan (AID 1110); conditions: LEFTY2 binding, higher = more signal
[14] = target: Calmodulin-1 (Homo sapiens) (UniProt P0DP23); assay: CALM1 binders on microarrays, EGTA buffer, profiling panel, biochemical, small-molecule microarray, Cy5-labelled CALM1 (AID 1111); conditions: Cy5-CALM1 binding fluorescence, higher = more signal;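 note: labelled calmodulin applied in Tris saline Tween buffer holding calcium plus EGTA and DTT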
[15] = target: Calmodulin-1 (Homo sapiens) (UniProt P0DP23); assay: calcium-bound CALM1 binders on microarrays, profiling panel, artefact control for SMM control-protein annotation, biochemical, small-molecule microarray, Cy5-labelled CALM1, plus calcium (AID 1112); conditions: Cy5-CALM1 binding fluorescence, higher = more signal;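 note: score merges spot fluorescence with signal to noise from triplicate slides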
[16] = small-molecule microarray binders of probe aWnt5a, primary screen, biochemical, biotinylated probe, 635/667 nm fluorescence (AID 1113); conditions: higher = more signal;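 note: score merges 667 nm fluorescence intensity with signal-to-noise per printed feature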
[17] = small-molecule microarray binders of probe aShh, primary screen, biochemical, biotinylated probe, 635/667 nm fluorescence (AID 1114); conditions: higher = more signal;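 note: probe is biotin-labelled aShh protein from a stem cell growth factor screen; measures binding of labelled protein to compounds printed on the slide; score merges feature fluorescence at 667 nm with signal-to-noise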
[18] = small-molecule microarray binders of probe aNog, primary screen, biochemical, biotinylated probe, 635/667 nm fluorescence (AID 1115); conditions: higher = more signal;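 note: probe is biotinylated aNog protein used at 0.15 µg/mL for 1 h at 4 C; z-score combines 667 nm fluorescence of each spot with its signal to noise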
[19] = target: Torsin-1A-interacting protein 1 (Homo sapiens) (UniProt Q5JTV8); assay: LAP1 binders from COS7 cell lysate, primary screen, small-molecule microarray, 635/667 nm fluorescence (AID 1116); conditions: COS7-hLAP1 lysate binding, 635 nm fluorescence, higher = more signal
[20] = target: Alpha-bungarotoxin (Bungarus multicinctus) (UniProt P60615); assay: alpha-bungarotoxin binders on microarray, profiling panel, artefact control for SMM control protein annotation, biochemical, small-molecule microarray, Alexa647 label, 635/667 nm fluorescence (AID 1117); conditions: alpha-BTX-A647 binding fluorescence, higher = more signal
Alpha-bungarotoxin (Bungarus multicinctus), sequence (P60615 whole entry, looked up): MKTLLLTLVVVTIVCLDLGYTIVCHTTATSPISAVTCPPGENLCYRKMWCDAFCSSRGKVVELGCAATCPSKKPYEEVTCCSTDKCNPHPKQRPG

Left-right determination factor 2 (Homo sapiens), sequence (O00292 whole entry, looked up): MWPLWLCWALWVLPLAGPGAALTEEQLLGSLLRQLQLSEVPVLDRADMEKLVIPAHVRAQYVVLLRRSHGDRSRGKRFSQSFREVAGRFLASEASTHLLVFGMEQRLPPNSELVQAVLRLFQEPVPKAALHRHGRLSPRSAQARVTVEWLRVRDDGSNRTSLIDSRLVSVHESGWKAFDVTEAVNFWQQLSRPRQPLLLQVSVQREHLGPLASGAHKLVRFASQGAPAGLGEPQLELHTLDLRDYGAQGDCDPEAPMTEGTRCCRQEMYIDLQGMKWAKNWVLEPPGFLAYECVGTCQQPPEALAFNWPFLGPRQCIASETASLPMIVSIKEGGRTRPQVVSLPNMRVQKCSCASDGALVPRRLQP
Epidermal growth factor receptor (Homo sapiens), sequence (P00533 whole entry, looked up): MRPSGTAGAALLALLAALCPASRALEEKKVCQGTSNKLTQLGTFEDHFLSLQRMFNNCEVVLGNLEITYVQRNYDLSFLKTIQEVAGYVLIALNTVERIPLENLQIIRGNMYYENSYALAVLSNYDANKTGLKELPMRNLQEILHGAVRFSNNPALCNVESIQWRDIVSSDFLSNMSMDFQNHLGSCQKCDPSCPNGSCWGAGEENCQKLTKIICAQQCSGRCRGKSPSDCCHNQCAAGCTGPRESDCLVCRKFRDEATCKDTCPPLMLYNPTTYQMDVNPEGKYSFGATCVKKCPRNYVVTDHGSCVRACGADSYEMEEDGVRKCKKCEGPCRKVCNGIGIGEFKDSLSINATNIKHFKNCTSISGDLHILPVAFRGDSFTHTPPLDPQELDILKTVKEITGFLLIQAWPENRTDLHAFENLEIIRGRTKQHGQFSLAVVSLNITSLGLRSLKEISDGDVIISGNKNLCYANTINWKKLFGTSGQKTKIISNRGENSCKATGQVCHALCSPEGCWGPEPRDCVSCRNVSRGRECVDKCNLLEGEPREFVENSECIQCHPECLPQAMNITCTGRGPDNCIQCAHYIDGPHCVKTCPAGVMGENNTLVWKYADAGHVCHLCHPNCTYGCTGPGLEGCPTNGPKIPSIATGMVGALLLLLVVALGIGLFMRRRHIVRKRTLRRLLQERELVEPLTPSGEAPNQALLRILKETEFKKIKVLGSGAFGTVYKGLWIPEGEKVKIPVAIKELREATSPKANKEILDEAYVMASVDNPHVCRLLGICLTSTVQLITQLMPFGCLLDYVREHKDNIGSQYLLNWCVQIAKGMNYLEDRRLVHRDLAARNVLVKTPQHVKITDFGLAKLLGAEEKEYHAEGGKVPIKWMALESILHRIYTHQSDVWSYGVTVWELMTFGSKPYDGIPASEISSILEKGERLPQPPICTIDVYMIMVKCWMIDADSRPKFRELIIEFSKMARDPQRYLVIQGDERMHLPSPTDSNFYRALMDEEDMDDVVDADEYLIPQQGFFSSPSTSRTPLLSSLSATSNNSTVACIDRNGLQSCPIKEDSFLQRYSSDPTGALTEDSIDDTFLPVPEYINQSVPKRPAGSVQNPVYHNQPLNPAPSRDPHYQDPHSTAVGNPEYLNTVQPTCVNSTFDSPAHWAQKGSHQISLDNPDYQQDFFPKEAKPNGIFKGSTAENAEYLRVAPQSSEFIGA
Follistatin-related protein 3 (Homo sapiens), sequence (O95633 whole entry, looked up): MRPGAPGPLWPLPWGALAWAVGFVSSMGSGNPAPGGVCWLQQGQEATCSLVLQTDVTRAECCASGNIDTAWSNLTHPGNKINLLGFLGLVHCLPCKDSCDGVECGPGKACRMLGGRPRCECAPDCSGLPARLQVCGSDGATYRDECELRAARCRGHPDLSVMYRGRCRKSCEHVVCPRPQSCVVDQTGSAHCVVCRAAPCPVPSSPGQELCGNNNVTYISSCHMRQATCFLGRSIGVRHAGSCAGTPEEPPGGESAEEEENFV
Dickkopf-related protein 1 (Homo sapiens), sequence (O94907 whole entry, looked up): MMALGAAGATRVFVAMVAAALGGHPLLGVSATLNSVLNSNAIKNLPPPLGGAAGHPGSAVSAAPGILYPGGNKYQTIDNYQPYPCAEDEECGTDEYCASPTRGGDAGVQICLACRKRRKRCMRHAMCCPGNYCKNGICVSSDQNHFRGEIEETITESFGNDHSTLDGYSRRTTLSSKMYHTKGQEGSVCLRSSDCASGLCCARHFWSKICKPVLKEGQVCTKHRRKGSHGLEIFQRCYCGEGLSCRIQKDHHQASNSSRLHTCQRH
Torsin-1A-interacting protein 1 (Homo sapiens), sequence (Q5JTV8 whole entry, looked up): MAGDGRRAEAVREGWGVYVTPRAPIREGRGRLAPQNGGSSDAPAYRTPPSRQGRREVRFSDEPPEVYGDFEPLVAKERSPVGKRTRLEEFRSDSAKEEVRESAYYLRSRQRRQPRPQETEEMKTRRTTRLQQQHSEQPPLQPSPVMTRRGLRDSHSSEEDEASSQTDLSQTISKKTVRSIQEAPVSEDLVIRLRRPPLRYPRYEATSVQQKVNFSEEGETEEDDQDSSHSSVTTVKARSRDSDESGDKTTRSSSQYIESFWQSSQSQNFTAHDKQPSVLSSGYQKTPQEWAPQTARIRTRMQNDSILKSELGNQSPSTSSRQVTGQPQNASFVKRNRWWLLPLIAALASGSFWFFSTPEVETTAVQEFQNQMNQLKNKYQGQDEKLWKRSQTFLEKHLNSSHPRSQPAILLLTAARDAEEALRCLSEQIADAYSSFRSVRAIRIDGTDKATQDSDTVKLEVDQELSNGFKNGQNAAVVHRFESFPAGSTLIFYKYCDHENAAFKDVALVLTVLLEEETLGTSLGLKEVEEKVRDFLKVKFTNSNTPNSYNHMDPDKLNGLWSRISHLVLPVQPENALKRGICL
Fibroblast growth factor 10 (Homo sapiens), sequence (O15520 whole entry, looked up): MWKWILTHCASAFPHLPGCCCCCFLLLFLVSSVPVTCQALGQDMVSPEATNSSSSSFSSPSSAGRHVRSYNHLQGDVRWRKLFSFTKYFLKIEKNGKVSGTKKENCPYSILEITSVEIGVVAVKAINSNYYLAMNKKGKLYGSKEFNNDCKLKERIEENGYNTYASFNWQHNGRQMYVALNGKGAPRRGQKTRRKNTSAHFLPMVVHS

Row | SMILES | composite z-score [1] | composite z-score [2] | composite z-score [3] | z-score [4] | composite z-score [5] | composite z-score [6] | composite z-score [7] | composite z-score [8] | composite z-score [9] | composite z-score [10] | composite z-score [11] | z-score [12] | composite z-score [13] | composite z-score [14] | composite z-score [15] | composite z-score [16] | composite z-score [17] | composite z-score [18] | composite z-score [19] | composite z-score [20]
1 | O=C(NN=C1C[C@@H](O)[C@@H](O)[C@@H]2[C@@H]3C(=O)N(Cc4ccc5c(c4)OCO5)C(=O)[C@@H]3CC[C@H]12)OCc1ccccc1 | -0.345 | 0.118 | 0.298 | 0.0692 (inactive) | -0.464 | -1.2 | -0.0036 | -0.904 | -1.57 | -2.22 | -0.984 | 0.401 | 0.227 | -0.643 | -1.29 | 0.0718 | 0.0796 | -0.363 | -0.842 | -0.394
2 | C=C[C@@H](C)[C@@H](O)c1ccc(OCCO)cc1 | 0.886 and 1.38 | -0.265 and -0.238 | 1.09 and 0.349 | 0.26 (inactive) and -1.46 (inactive) | -1.75 and -1.12 | -0.736 and -0.659 | -2.13 and -2.11 | -1.25 and -1.05 | -2.51 and -1.8 | -3.81 and -0.988 | -1.62 and -1.54 | -0.934 and -0.376 | -2.93 and -2.01 | -0.905 and -0.8 | 0.129 and 0.206 | -0.286 and -0.27 | -0.221 and -0.17 | -0.512 and -0.141 | -0.603 and 1.44 | -1.5 and -1.44
3 | C=CCN(CCCCC)C(=O)C1N(C(C)(C)CO)C(=O)C2C(C(=O)O)C3C=CC21O3 (stereo not given) | -0.0662 and -1.13 | -0.706 and -0.0156 | 0.767 and 0.884 | 0.507 (inactive) and 0.484 (inactive) | -1.96 and -0.741 | -1.35 and -0.534 | -1.79 and -1.92 | -1.65 and -2.06 | -1.61 and -2.14 | -3.53 and -1.16 | -2.03 and -0.698 | -0.954 and -0.659 | -1.51 and -1.83 | -0.569 and -0.284 | 0.515 and 1.07 | -0.297 and -0.176 | -0.0626 and -0.138 | -0.0809 and 0.274 | -1.47 and -0.47 | -1.26 and -2.68
4 | COc1ccc(O[C@H]2C=C[C@@H](c3ccccc3)O[C@@H]2COC(=O)CCC(C)=NO[C@H](C)c2cn([C@H](CO)Cc3ccccc3)nn2)cc1 | 0.366 and 0.205 | 0.416 and -0.0879 | -0.305 and -0.291 | -0.643 (inactive) and -1.07 (inactive) | -0.0593 and 0.263 | -0.018 and 0.173 | 0.188 and 0.353 | 0.73 and 0.397 | 1.12 and 1.39 | 0.164 and 0.485 | -0.0009 and -0.0146 | -1.99 and -2.59 | 0.195 and 0.439 | -0.223 and -0.233 | -0.232 and -0.239 | -0.132 and 0.205 | -0.0553 and -0.129 | -0.0827 and 0.96 | 0.14 and 0.392 | 0.211 and 0.231
5 | C=CCN(C(=O)C1N(CCCCCCO)C(=O)C2C(C(=O)O)C3C=CC21O3)c1ccc(OC)cc1 (stereo not given) | 1.04 and -1.32 | 0.0787 and 0.332 | 1.27 and 1.18 | -1.67 (inactive) and -0.118 (inactive) | -0.791 and -1.26 | -0.329 and -0.852 | -2.79 and -2.32 | -2.58 and -1.84 | -2.84 and -2.35 | -1.71 and -1.78 | -0.862 and -1.21 | -0.67 and -0.824 | -3.9 and -3.75 | -0.0411 and -1.13 | 0.734 and 0.0742 | -0.224 and -0.124 | -0.0011 and 0.551 | 0.692 and 0.838 | 2.83 and 1.74 | -2.05 and -1.37
6 | C[C@@H]1CN2[C@@H](CC[C@@H](C)[C@@H]2c2ccc(Br)cc2)C(=O)O1 | -0.638 and -0.597 | -0.295 and -0.239 | -0.211 and -0.583 | -0.142 (inactive) and -1.21 (inactive) | -0.0428 and 0.337 | -0.534 and -0.046 | 0.167 and 0.49 | -0.579 and -0.462 | 0.313 and 0.233 | 0.502 and 0.45 | -0.561 and -0.15 | -0.67 and 1.5 | 0.57 and 0.0106 | -0.235 and -0.676 | -0.535 and 0.1 | -0.148 and -0.206 | -0.59 and -0.428 | 0.0014 and -0.287 | -0.0307 and -0.0763 | -0.209 and 0.0857
7 | C=CCN(CCCCC)C(=O)C1N(c2c(Cl)cccc2CO)C(=O)C2C(C(=O)O)C3C=CC21O3 (stereo not given) | -0.116 and 0.397 | 0.784 and 0.13 | 0.479 and 1.12 | -0.282 (inactive) and -0.455 (inactive) | -1.35 and -1.3 | -0.607 and -1.18 | -3.02 and -1.91 | -2.09 and -2.23 | -2.91 and -2.56 | -1.96 and -1.99 | -0.495 and -1.04 | -1.62 and -0.992 | -1.3 and -3.32 | -0.522 and -1.03 | 0.639 and 0.545 | -0.292 and -0.23 | -0.214 and -0.262 | 0.0029 and 0.0473 | 0.443 and -0.697 | -1.91 and -1.04
8 | CC(CO)N1C(=O)[C@@H]2C3C(=O)OCCC=C[C@H]3OC23C=CCN(CCN2CCOCC2)C(=O)[C@@H]13 (stereo not given in full) | 0.53 and 0.55 | -0.278 and 0.0598 | -0.389 and 0.466 | 0.388 (inactive) and -0.153 (inactive) | -0.131 and -0.0694 | -0.496 and 0.65 | -0.51 and -0.235 | -0.0214 and -0.166 | 0.0325 and -0.442 | 0.621 and 1.59 | -1.05 and 0.497 | -0.38 and -0.851 | -0.346 and 0.398 | -0.0612 and -0.561 | -0.75 and -1.03 | -0.0981 and -0.13 | 0.0278 and 0.214 | 0.199 and -0.0161 | -0.71 and 1.48 | -0.106 and -0.0808
9 | CC(C)OC(=O)C=C1C[C@@H](c2ccccc2)O[C@@H](c2ccccc2)O1 | 0.733 and 1.54 | 0.164 and 0.272 | 0.0614 and 0.847 | 0.0661 (inactive) and 2.56 (inactive) | 1.45 and 1.42 | 1.34 and 1.31 | 0.65 and 0.664 | 1.44 and 1.41 | 0.527 and 0.481 | -0.0632 and 1.05 | 1.48 and 1.45 | -2.1 and -1.36 | 0.826 and 0.795 | 0.056 and 1.23 | -0.147 and -0.505 | 0.166 and 0.0915 | -0.185 and 0.131 | 0.286 and 0.403 | 1.3 and 1.28 | 1.03 and 1.75
10 | C=CCN(C(=O)C1N(c2ccc(CCO)cc2)C(=O)C2C(C(=O)O)C3C=CC21O3)c1ccc(OC)cc1 (stereo not given) | 1.07 and -0.0141 | -0.0654 and -0.638 | 0.581 and 0.683 | 0.119 (inactive) and -0.374 (inactive) | -0.0665 and -1.53 | -0.313 and -1.1 | -1.33 and -1.47 | -1.01 and -0.528 | -1.35 and -0.641 | -2.09 and -3.41 | -0.178 and -3.84 | 0.174 and 0.383 | -1.59 and -1.27 | -0.394 and -0.181 | -0.702 and 0.0188 | -0.154 and -0.285 | 0.0899 and -0.239 | -0.172 and 0.0343 | -0.447 and 0.206 | -0.102 and -0.62
